This passage reports growth inhibition results from PubChem BioAssay (NCI).

Assay [1] in a line: NCI Yeast Anticancer Drug Screen. Data for the rad50 strain (AID 155).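 Note: 0% = growth of vehicle-only cultures of the same strain.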 Particulars: S. cerevisiae rad50 strain growth inhibition, active compounds read high. In a few lines: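 Relative growth inhibition (compound vs vehicle) was measured in yeast with a defined repair-gene alteration.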
The nature of assay [2]: NCI Yeast Anticancer Drug Screen. Data for the mec2-1 strain (AID 157). Particulars: S. cerevisiae mec2-1 strain, active compounds read high. In a few lines: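 Yeast mec2-1 mutant treated with compound. Readout: growth inhibition vs vehicle controls.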
A short description of assay [3]: NCI Yeast Anticancer Drug Screen. Data for the sgs1 mgt1 strain (AID 161).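 Note: 0% = growth of cultures given vehicle only.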 Particulars: S. cerevisiae sgs1 mgt1 strain, active compounds read high. In a few lines: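 Inhibition of yeast growth, normalised to vehicle-treated controls, is reported for a strain bearing genetic alterations in DNA damage repair.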
Assay [4] in a line: NCI Yeast Anticancer Drug Screen. Data for the cln2 rad14 strain (AID 165).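 Note: 0% = growth equal to vehicle treated cultures.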 Particulars: S. cerevisiae cln2 rad14 strain, active compounds read high. Put shortly:
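cln2 rad14 yeast strain; compound exposure; growth inhibition read vs vehicle controls.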

A short description of assay [5]: NCI Yeast Anticancer Drug Screen. Data for the bub3 strain (AID 167). Conditions: S. cerevisiae bub3 mutant strain, active compounds read high. In a few lines: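 Screening used yeast with an engineered genetic alteration affecting cell cycle control. Compound-exposed cultures were compared with vehicle cultures, and reduced growth was taken as inhibition.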
The nature of assay [6]: NCI Yeast Anticancer Drug Screen. Data for the mlh1 rad18 strain (AID 175). Conditions: S. cerevisiae mlh1 rad18 strain growth inhibition, active compounds read high. Put shortly: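 Yeast w/ defined DNA-repair lesions; compound exposure; growth vs vehicle controls → % inhibition.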
[7] abbreviates: at 5.0 µM (retest, dose inferred, filed as 0.5).
Where [8] appears, read: at 50.0 µM (retest, dose inferred, filed as 5.0).

Structures are written as SMILES. This is part of a sample that, as a whole, favours compounds with a hit. Of some 79,000 tested, about 15% had one in any assay. A number with no mark means an inactive call. Active and inactive are the calls of the source. Cut-off read from the data, not from the text of the source: active = growth inhibition above about 70%; inactive = the rest.

Turning to `COc1ccc(N=Cc2cc(Br)cc(Br)c2O)cc1.COc1ccc(N=Cc2cc(Br)cc(Br)c2O)cc1.[Co]`, the growth inhibition in assay [1] (setting [7]) was 79% (active); in assay [1] (setting [8]), 75% (active); in assay [1] (at 50.0 µM), 74% (active); in assay [2] (setting [7]) it was 80% (active); in assay [2] (setting [8]), 88% (active); in assay [2] (at 50.0 µM), 79.6% (active). The growth inhibition in assay [3] (setting [7]) was 90% (active); in assay [3] (setting [8]), 85% (active); in assay [3] (at 50.0 µM), 90.6% (active); in assay [4] (setting [7]), 48%; in assay [4] (setting [8]) it was 66%; in assay [4] (at 50.0 µM) it was 52.7%. The growth inhibition in assay [5] (setting [7]) was 86% (active); in assay [5] (setting [8]), 59%; in assay [5] (at 50.0 µM), 62.6%; in assay [6] (setting [7]), 97% (active); in assay [6] (setting [8]), 78% (active); in assay [6] (at 50.0 µM), 80.8% (active).
For `c1ccc(NNc2ccc3ccccc3n2)cc1`, the growth inhibition was 3% in assay [1] (setting [7]); 96% (active) in assay [1] (setting [8]); 38.6% in assay [1] (at 50.0 µM); -21% in assay [2] (setting [7]); 2% in assay [2] (setting [8]); 44.6% in assay [2] (at 50.0 µM). Besides, the growth inhibition was -3% in assay [3] (setting [7]); 18% in assay [3] (setting [8]); 77.2% (active) in assay [3] (at 50.0 µM); -6% in assay [4] (setting [7]); -1% in assay [4] (setting [8]); 39% in assay [4] (at 50.0 µM). Besides, the growth inhibition in assay [5] (setting [7]) was 24%; in assay [5] (setting [8]), 85% (active); in assay [5] (at 50.0 µM), 77.6% (active); in assay [6] (setting [7]), 0%; in assay [6] (setting [8]), 40%; in assay [6] (at 50.0 µM) it was 65.8%.
Turning to `O=C1C=C(c2ccccc2)OC(c2ccccc2)C1` (configuration not stated), the growth inhibition in assay [1] (setting [7]) is -150%; in assay [1] (setting [8]), -112%; in assay [1] (at 50.0 µM), 43.1%; in assay [2] (setting [7]), -52%; in assay [2] (setting [8]), -59%; in assay [2] (at 50.0 µM), 41.8%. The growth inhibition in assay [3] (setting [7]) was -63%; in assay [3] (setting [8]), -37%; in assay [3] (at 50.0 µM), 15.2%; in assay [4] (setting [7]), -69%; in assay [4] (setting [8]), -67%; in assay [4] (at 50.0 µM) it was -38.4%. The growth inhibition in assay [5] (setting [7]) is -68%; in assay [5] (setting [8]), -25%; in assay [5] (at 50.0 µM), 44.1%; in assay [6] (setting [7]), -141%; in assay [6] (setting [8]), -97%; in assay [6] (at 50.0 µM) it was 27.3%.
On to `O=Cc1cc2ccccc2cc1C=O`, for which the growth inhibition in assay [1] (setting [7]) is 88% (active); in assay [1] (setting [8]) it was 96% (active); in assay [1] (at 50.0 µM) it was 86% (active); in assay [2] (setting [7]), 94% (active); in assay [2] (setting [8]), 97% (active); in assay [2] (at 50.0 µM), 87.3% (active). The growth inhibition was 84% (active) in assay [3] (setting [7]); 96% (active) in assay [3] (setting [8]); 87.2% (active) in assay [3] (at 50.0 µM); 87% (active) in assay [4] (setting [7]); 95% (active) in assay [4] (setting [8]); 88.8% (active) in assay [4] (at 50.0 µM). For the same compound, the growth inhibition in assay [5] (setting [7]) was 94% (active); in assay [5] (setting [8]), 96% (active); in assay [5] (at 50.0 µM), 86.5% (active); in assay [6] (setting [7]) it was 93% (active); in assay [6] (setting [8]), 95% (active); in assay [6] (at 50.0 µM), 86.2% (active).
In the case of `CCCCCCSC(=Cc1cccc[n+]1C)SCCCCCC`, the growth inhibition in assay [1] (setting [7]) was 98% (active); in assay [1] (setting [8]), 96% (active); in assay [1] (at 50.0 µM) it was 99.5% (active); in assay [2] (setting [7]), 100% (active); in assay [2] (setting [8]), 98% (active); in assay [2] (at 50.0 µM), 99.7% (active). For the same compound, the growth inhibition in assay [3] (setting [7]) is 100% (active); in assay [3] (setting [8]), 98% (active); in assay [3] (at 50.0 µM) it was 99.7% (active); in assay [4] (setting [7]), 99% (active); in assay [4] (setting [8]), 95% (active); in assay [4] (at 50.0 µM), 99.3% (active). Further, the growth inhibition in assay [5] (setting [7]) was 98% (active); in assay [5] (setting [8]) it was 94% (active); in assay [5] (at 50.0 µM), 99.5% (active); in assay [6] (setting [7]) it was 100% (active); in assay [6] (setting [8]), 97% (active); in assay [6] (at 50.0 µM) it was 99.4% (active).
On to `Cc1c(N=Nc2c(S(=O)(=O)O)cc3cc(S(=O)(=O)O)c(N=Nc4c(C)n(C)n(-c5ccccc5)c4=O)c(O)c3c2O)c(=O)n(-c2ccccc2)n1C`, for which the growth inhibition is -20% in assay [1] (setting [7]); -13% in assay [1] (setting [8]); 3.25% in assay [1] (at 50.0 µM); -18% in assay [2] (setting [7]); -31% in assay [2] (setting [8]); 32.8% in assay [2] (at 50.0 µM). For the same compound, the growth inhibition in assay [3] (setting [7]) was -7%; in assay [3] (setting [8]) it was 26%; in assay [3] (at 50.0 µM), 4.15%; in assay [4] (setting [7]), 7%; in assay [4] (setting [8]) it was 8%; in assay [4] (at 50.0 µM) it was 36.4%. Further, the growth inhibition in assay [5] (setting [7]) is -19%; in assay [5] (setting [8]) it was -11%; in assay [5] (at 50.0 µM), -29.4%; in assay [6] (setting [7]), 5%; in assay [6] (setting [8]), -7%; in assay [6] (at 50.0 µM) it was -6.6%.
For `COc1ccc(/C(Cl)=C(\C=O)c2ccc(Cl)c(Cl)c2)cc1`, the growth inhibition in assay [1] (setting [7]) was 2%; in assay [1] (setting [8]), 49%; in assay [1] (at 50.0 µM), 99% (active); in assay [2] (setting [7]) it was 8%; in assay [2] (setting [8]) it was 70% (active); in assay [2] (at 50.0 µM), 98.9% (active). Moreover, the growth inhibition in assay [3] (setting [7]) is 13%; in assay [3] (setting [8]), 85% (active); in assay [3] (at 50.0 µM) it was 99.3% (active); in assay [4] (setting [7]) it was -10%; in assay [4] (setting [8]) it was 55%; in assay [4] (at 50.0 µM), 92.5% (active). The growth inhibition in assay [5] (setting [7]) was 41%; in assay [5] (setting [8]) it was 82% (active); in assay [5] (at 50.0 µM), 97.8% (active); in assay [6] (setting [7]), 27%; in assay [6] (setting [8]), 79% (active); in assay [6] (at 50.0 µM) it was 98.2% (active).
For `CCNc1ccccc1C`, the growth inhibition in assay [1] (setting [7]) was 3%; in assay [1] (setting [8]), 91% (active); in assay [1] (at 50.0 µM), 98.7% (active); in assay [2] (setting [7]) it was -1%; in assay [2] (setting [8]) it was 88% (active); in assay [2] (at 50.0 µM), 98.2% (active). Moreover, the growth inhibition is -2% in assay [3] (setting [7]); 86% (active) in assay [3] (setting [8]); 97% (active) in assay [3] (at 50.0 µM); 2% in assay [4] (setting [7]); 97% (active) in assay [4] (setting [8]); 96.4% (active) in assay [4] (at 50.0 µM). Besides, the growth inhibition in assay [5] (setting [7]) was 7%; in assay [5] (setting [8]), 82% (active); in assay [5] (at 50.0 µM), 97.7% (active); in assay [6] (setting [7]) it was 3%; in assay [6] (setting [8]), 97% (active); in assay [6] (at 50.0 µM), 98.3% (active).
As to `CSC(SC)(C(=O)O)c1cc(C)no1`, the growth inhibition in assay [1] (setting [7]) was -7%; in assay [1] (setting [8]), -23%; in assay [1] (at 50.0 µM), 19.4%; in assay [2] (setting [7]) it was -17%; in assay [2] (setting [8]), -2%; in assay [2] (at 50.0 µM) it was 16.6%. Moreover, the growth inhibition in assay [3] (setting [7]) was -17%; in assay [3] (setting [8]) it was -15%; in assay [3] (at 50.0 µM), 2.55%; in assay [4] (setting [7]) it was -7%; in assay [4] (setting [8]) it was 10%; in assay [4] (at 50.0 µM), 45.2%. Also, the growth inhibition in assay [5] (setting [7]) is 14%; in assay [5] (setting [8]) it was 7%; in assay [5] (at 50.0 µM), 5.2%; in assay [6] (setting [7]), -2%; in assay [6] (setting [8]) it was -21%; in assay [6] (at 50.0 µM), 1.2%.
